Sampled rows, rich in hits. Any-hit rate of the full collection: about 32%.
CYP2C19 act: cytochrome P450 2C19 (human) activation; P33261; recombinant CYP2C19, luciferin-H EGE luminescence; active compounds read high; 0 = fully inhibited enzyme, 1 = untreated enzyme; activation factor at 5 µM; 96,000 tested, under 10 active; AID 1025;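 active = activation factor of at least 2 at 5 µM in the primary screen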
Target sequence (P33261 whole entry, looked up): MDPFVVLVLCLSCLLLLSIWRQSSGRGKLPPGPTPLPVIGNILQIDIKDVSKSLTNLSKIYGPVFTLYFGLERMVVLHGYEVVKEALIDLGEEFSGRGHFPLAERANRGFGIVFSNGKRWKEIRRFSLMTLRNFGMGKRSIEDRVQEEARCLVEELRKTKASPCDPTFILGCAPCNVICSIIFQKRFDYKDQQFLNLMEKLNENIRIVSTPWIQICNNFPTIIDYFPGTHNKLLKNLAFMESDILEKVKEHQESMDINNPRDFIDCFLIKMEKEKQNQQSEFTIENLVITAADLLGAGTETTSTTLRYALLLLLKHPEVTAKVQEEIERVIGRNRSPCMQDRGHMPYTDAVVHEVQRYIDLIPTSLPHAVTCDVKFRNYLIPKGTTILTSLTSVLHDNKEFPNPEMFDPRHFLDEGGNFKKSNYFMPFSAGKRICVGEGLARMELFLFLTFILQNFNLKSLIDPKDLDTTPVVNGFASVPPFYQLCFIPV
PostGolgi yeast: growth inhibition of a yeast mutant, post-Golgi transport screen; inhibition, % at 10 µM; post-Golgi transport phenotypic cell assay; 98,000 tested, 0.9% active;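 also: yeast cells grown in 1536-well plates; yeast grown about 18 h at 30C before absorbance read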
CYP2C19 inh: human CYP2C19 inhibition. 96,000 tested, 21% active. CYP2C19 Supersomes, luciferin-H EGE luminescence, 30 min. inhibition, % at 5 µM. P33261;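 active = CYP2C19 inhibition above a set limit at 5 µM in the primary screen, cut at about 50% in these data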
CYP2C9 inh: human CYP2C9 inhibition; P11712; CYP2C9 Supersomes, luciferin-H conversion, luminescence; inhibition, % at 5 µM; 96,000 tested, 20% active;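 active = blocking of liver enzyme CYP2C9 beyond about 50% at 5 µM, limit read from the data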
CYP2C9 activ: CYP2C9 (human) activation; recombinant CYP2C9, luciferin-H conversion, luminescence; active compounds read high; factor 1 = untreated enzyme, 0 = blocked; activation factor at 5 µM; 96,000 tested, 1.4% active; AID 1024;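 active = activation factor of 2 or more for CYP2C9 at a 5 µM dose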
PostGolgi ctrl: yeast control strain growth, post-Golgi counter-screen; 98,000 tested, 5% active; inhibition, % at 10 µM; efflux-deficient yeast background strain, growth absorbance A615, 16 h
Each line names hits and unclear results; the compound was inactive in the other large screens. Rule as the data show it, unless noted: active = inhibition above about 30%; inactive = the rest.

O=C(CC1Oc2ccccc2NC1=O)NCc1ccc(Cl)cc1 (stereo not given)	none
CCCCCCCOC(=O)C1=C(C)Nc2ncnn2C1c1cccs1 (stereo not given)	CYP2C19 inh 73.5, CYP2C9 inh 64.4
COc1ccc(NC(C)=O)cc1NC(=O)CSc1nnc(-c2cccnc2)n1C	none
CCOC(=O)c1ccc(NC(=O)C(=O)NCc2ccncc2)cc1	CYP2C9 inh 51
O=C(CN1C(=O)CCS(=O)(=O)c2ccccc21)Nc1cccc(F)c1	none
N#CCCn1c2ccccc2c2nc3ccccc3nc21	none
COc1ccc(-n2c(SCC(N)=O)nc3sc4c(c3c2=O)CCN(C)C4)cc1	CYP2C19 inh 73
Cc1c(/C=N/n2cnnc2)c2ccccc2n1CCOc1ccc(Cl)cc1	none
CN1C(=O)c2ccccc2Sc2ccc(NC(=O)NC3CC3)cc21	none
CCOc1ccccc1Nc1nc(N)nc(CN(C)C2CCCCC2)n1	none
S=C(NCCc1ccccc1)NC1CCCCCC1	none
O=c1c2cnn(-c3ccc(F)cc3)c2ncn1Cc1cccnc1	CYP2C19 inh 50
CCOC(=O)CCc1c(C)c2ccc(OCC)c(C)c2oc1=O	none
CCCNS(=O)(=O)c1ccc(CCC(=O)NCC2CCCO2)cc1 (stereo not given)	none (no result: CYP2C19 act, CYP2C19 inh, CYP2C9 inh, CYP2C9 activ)
COc1ccc(Cl)c(S(=O)(=O)N2CCCC2)c1	CYP2C19 inh 80, CYP2C9 activ 2.8
Cc1cc(C)c(C#N)c(SC2CCCCC2=O)n1 (stereo not given)	CYP2C19 inh 61
Cc1c(C(=O)NC(C)c2ccncc2)oc2ccccc12 (stereo not given)	CYP2C19 inh 82, CYP2C9 inh 83
COC(=O)C1=C(C)NC(C)=C(C(=O)OC)C1c1ccc(N(C)C)cc1	CYP2C19 inh 84, CYP2C9 inh 70
CCc1nc2c3cnn(-c4cc(Cl)ccc4C)c3ncn2n1	CYP2C19 inh 85
CC(C)(C)c1ccc(OCC(=O)NCCN2CCCC2)cc1	none
CCc1nnc(NC(=O)CSc2nnc3ncccn23)s1	CYP2C19 inh 68.3
Cc1ccc(-n2ncc(C#N)c2/N=C/N2CCOCC2)cc1	CYP2C19 inh 85, CYP2C9 inh 65
CC(=O)Nc1c(O)nc(SCC(=O)Nc2ccc(C(C)=O)cc2)[nH]c1=O	none
Cc1ccc(/C=C2/NC(=O)N(c3ccccc3)C2=O)o1	CYP2C19 inh 68
O=C(CN1CCN(C(=O)N2CCCCC2)CC1)Nc1ccc(F)cc1	none
O=C(O)c1cc(-c2ccco2)nc2ccc(Br)cc12	none
COc1cc(S(=O)(=O)NC2CCCC2)ccc1Cl	CYP2C19 inh 94, CYP2C9 activ 3
CC(C)=CC1C=C(C)C(C)C2C(=O)NNC(=O)C12 (stereo not given)	CYP2C19 inh 51
Cc1cc(Br)c2[nH]c3c(c2c1)CCCC3=O	none
Cc1sc2nc(C(C)C)nc(SCC(=O)NCc3ccco3)c2c1C	CYP2C19 inh 78, CYP2C9 inh 82, PostGolgi ctrl 40
CCCCS(=O)CC(COCc1ccccc1)OC(=O)CSc1nc(C)cc(C)n1 (stereo not given)	none
O=C(c1ccccc1)c1ccc2nc(N3CCN(C(=O)c4ccco4)CC3)c3nncn3c2c1	CYP2C19 inh 78, CYP2C9 inh 92
CC(SCc1ccccc1)C(=O)N/N=C/c1cc2c(cc1Br)OCO2 (stereo not given)	CYP2C9 inh 69.7
Nc1ccc(Sc2cc(Cl)nc(N)n2)cc1	CYP2C19 inh 53, CYP2C9 inh 74
Cn1c(=O)c2cn3c(c2n(C)c1=O)C(c1ccccc1)CC(c1ccccc1)=N3 (stereo not given)	none
COc1ccc(NC(=O)CN(Cc2ccccc2)S(C)(=O)=O)c(OC)c1	none
CCOC(=O)c1c(C=O)c(C)n(Cc2ccc(Cl)cc2)c1C	CYP2C9 inh 84.3, PostGolgi ctrl 42.2
COc1ccc(C(=O)NCC(=O)OC2CCCCC2=O)cc1 (stereo not given)	CYP2C19 inh 80.6

Source: PubChem BioAssay (several laboratories)
